# Measurements reported in PubChem BioAssay (NCI).
# Compounds without any hit were thinned out: in the full panel of roughly 83,000, 20% have a hit.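 A percent growth of 40 corresponds to 60% growth inhibition; 0 means no net growth; -100 means all cells died. Active threshold: below 10.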 Unmarked numbers belong to inactive results. Active and inactive are the calls of the source.
# Legend:
# Test in all cases: NCI-60 one-dose screen, 48 h (100 = growth as untreated, 0 = no growth, -100 = all killed)
# HOP-92 NSCLC = settings: 10 µM unless noted
# NCI-H522 lung = settings: 10 µM unless noted
# A549/ATCC NSCLC = settings: 10 µM unless noted
# HT29 colon = settings: 10 µM unless noted
# SNB-19 CNS = settings: 10 µM unless noted
# EKVX NSCLC = settings: 10 µM unless noted
# UO-31 renal = settings: 10 µM unless noted
# TK-10 renal = settings: 10 µM unless noted
# ACHN renal = settings: 10 µM unless noted
# CAKI-1 renal = settings: 10 µM unless noted
# RPMI-8226 leukemia = settings: 10 µM unless noted
# OVCAR-8 ovarian = settings: 10 µM unless noted
# OVCAR-5 ovarian = settings: 10 µM unless noted
# SK-OV-3 ovarian = settings: 10 µM unless noted
# MDA-MB-435 melanoma = settings: 10 µM unless noted
# COLO 205 colon = settings: 10 µM
# SNB-75 CNS = settings: 10 µM unless noted
# T-47D breast = settings: 10 µM unless noted
# MOLT-4 leukemia = settings: 10 µM
Structure (SMILES),growth (HOP-92 NSCLC) [%],growth (NCI-H522 lung),growth (A549/ATCC NSCLC) [%],growth (HT29 colon) [%],growth (SNB-19 CNS) [%],growth (EKVX NSCLC) [%],growth (UO-31 renal) [%],growth (TK-10 renal) [%],growth (ACHN renal) [%],growth (CAKI-1 renal) [%],growth (RPMI-8226 leukemia) [%],growth (OVCAR-8 ovarian) [%],growth (OVCAR-5 ovarian) [%],growth (SK-OV-3 ovarian) [%],growth (MDA-MB-435 melanoma) [%],growth (COLO 205 colon) [%],growth (SNB-75 CNS) [%],growth (T-47D breast) [%],growth (MOLT-4 leukemia) [%]
COc1cc[c]([Hg][Cl])cc1,90.1,-73.8% (active),94.8,48.5,28.6,76.3,96.6,114,86.5,78.6,41.5,69.8,105,120,34.3,–,–,–,–
O=C(C(=O)N1CCCC1)c1cn(CCCCCn2cc(C(=O)C(=O)N3CCCC3)c3ccccc32)c2ccccc12,37.2,89.5%,–,–,–,75.5,61.6,112,87.8,73.9,66.2,90.8,106,103,87.6,110,74.9,91.3,–
O=[N+]([O-])c1ccc(/C=C/C=C/c2ccc(S(=O)(=O)F)cc2)c(Cl)c1,86.1,83.8%,98.6,96,94.3,–,79.2,108,102,98.3,93.4,99,–,98,92.9,–,71.7,86.2,–
ClCCN(CCCl)c1ccc(/C=C\c2ccnc3ccccc23)cc1,46.6,–,71,–,88.8,81,70.8,–,76,–,–,79.8,119,101,76,88.8,84.6,63.1,69.8
Oc1ccc2c3c1O[C@H]1c4[nH]c5ccccc5c4C[C@@]4(O)C(C2)N(CC2CC2)CC[C@]314,82.9,–,90,83.9,106,–,69.9,95,89.7,92.3,93.1,93.2,–,103,100,96.9,76.8,84.8,74.4
S=P(Nc1ccccc1)(Nc1ccccc1)c1ccccc1,84.1,–,91.8,104,–,90,87.7,–,102,71.4,82.5,111,99.6,108,–,146,96.7,–,–
COc1ccc(C(c2ccc(OC)cc2)C(Cl)(Cl)Cl)cc1,63.9,60%,–,78.3,84,95.7,53.4,90.3,92.1,68.4,71.5,86.7,91.9,96.2,72.4,–,–,68.4,85.8
CC(C)CCC1(CCO)C(=O)NC(=S)NC1=O,89.5,–,91.9,99.3,105,105,84.1,114,103,102,–,101,99.5,108,104,107,99.8,112,113
CCCCCCCCCCOc1ccc(C(=O)Oc2ccc(CSP3(=O)OCC4OC(n5ccc(=O)[nH]c5=O)C(F)C4OP(=O)(O)OCC4OC(n5cnc6c(N)ncnc65)C(F)C4O3)cc2)cc1 (stereo not given),85.4,71.1%,–,79.3,103,111,98.5,92,–,–,82.6,104,116,97.8,–,–,102,96.4,68.4
